The list is not random: actives were taken first. Their share in the collection is about 5.9%.
KB-3-1 cytotox – KB-3-1 parental cell cytotoxicity; KB-3-1 viability, CellTiter-Glo ATP luminescence, 72 h; Potency, µM (series often up to 46.1 µM), actives largely listed as cytotoxic; hit rate 1.4% among 400,000; further: on the % scale 0 is the no-effect control and ±100 the full control effect; nearly all actives have a fitted effect of over 60% in size
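Parental KB-3-1 adenocarcinoma cells in phenol-red-free DMEM with 10% FBS were pin-treated with compounds at several concentrations, incubated 72 h at 37 °C, and viability read by CellTiter-Glo luminescence; concentration-effect curves were fitted after normalization.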
ATXN2 expr inh – ATXN2 expression inhibition. HEK-293 ATXN2-luciferase reporter, luminescence, 24 h. Potency, µM (titrated, usually from 57 µM), for inactives: at the highest dose activity change, negative = inhibition, hits mostly inhibitors. hit rate 0.72% among 360,000. AID 1745845; further: on the % scale 0 is the no-effect control and ±100 the full control effect; nearly all actives have a fitted effect of over 55% in size
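ATXN2-luciferase reporter cells (luciferase flanked by upstream and downstream ATXN2 gene portions) were treated 24 h at 37 °C with compounds at up to 57 uM. SteadyGlo luminescence gave expression; GF-AFC fluorescence gave viability.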
HepG2 tox – kills HepG2 cells in TGF-b inhibitor counter-screen; HepG2 CAGA-GFP viability, ATP luminescence, 18 h; Potency, µM (series often up to 46.1 µM), inactives show at the highest dose activity change, negative = cytotoxicity, hits mostly cytotoxic; hit rate 0.76% among 410,000; AID 588856
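CellTiter-Glo luminescence gave cytotoxicity after 18 hours at 37 degrees C. The cells were HepG2 CAGA-GFP in 1% FBS DMEM, stimulated with 500 pg/mL TGF-beta after compound addition. %Activity was normalised to no-cell wells (complete cell-killing) and DMSO (no toxicity), and curves were fitted and classified.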
S2 tox – cell viability loss in ATXN counter-screen; AID 651635; Potency, µM (highest dose often 56.7 µM), most hits filed as cytotoxic; S2 cells (HEK-293 line with an ATXN2-luciferase reporter) viability, CellTiter-Fluor protease fluorescence, 24 h; hit rate 0.49% among 400,000; further: nearly all actives have a fitted effect of over 40% in size
TGFb inhibitor – TGF-b pathway inhibition; HepG2 CAGA-GFP TGF-b/SMAD3 reporter, GFP fluorescence, 18 h; TGF-beta stimulated, 500 pg/mL final; Potency, µM (doses to about 46.1 µM), without a hit: at the top dose activity, negative = inhibition, actives largely listed as inhibitors; hit rate 1.2% among 410,000; AID 588855; further: on the % scale 0 is the no-effect control and ±100 the full control effect; nearly all actives have a fitted effect of over 65% in size
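First, reporter cells (HEPG2 CAGA-GFP) rested 2 h at 37 degrees C. Next, compounds were pinned in and TGF-beta added to 500 pg/mL final. After 18 h, GFP was imaged per cell and summed per well.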
KB-V1 MDR tox – kills drug-selected multidrug resistant KB-V1 cells; Potency, µM (doses to about 46.1 µM), usual class: cytotoxic; AID 1347076; hit rate 3.4% among 400,000; KB-V1 MDR cells viability, CellTiter-Glo, 72 h; further: on the % scale 0 is the no-effect control and ±100 the full control effect; nearly all actives have a fitted effect of over 60% in size
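Compound-treated KB-V1 multidrug-resistant cells, 72 h, 37 degrees C; viability by CellTiter-Glo. Fitted qHTS curves give the values.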
Active calls of the source: *. The call rests on the fitted dose curve; in most records, active means well fitted curve in the direction sought with a large enough effect; inconclusive means small, poorly fitted or top-dose-only effect, or another doubt; inactive means no such curve, though single readings can be large; an effect the other way counts as inactive or inconclusive. Potency means the concentration at half of the fitted maximal effect.

Results for CCN(CC)CCNC(=O)c1ccc(NC(=O)Cc2ccc(OC)c(S(=O)(=O)N3CCOCC3)c2)cc1 ?
KB-3-1 cytotox: inactive; ATXN2 expr inh: 10%; HepG2 tox: 4%; S2 tox: inactive; TGFb inhibitor: 15%; KB-V1 MDR tox: inactive

What do the screens show for `O=C(CNC(=O)c1cccc(S(=O)(=O)N2CCc3ccccc32)c1)Nc1ccccc1Br`?
KB-3-1 cytotox: inactive; ATXN2 expr inh: -18%; HepG2 tox: -12%; S2 tox: inactive; TGFb inhibitor: -24%; KB-V1 MDR tox: 9.2µM*

What do the screens show for `COC(=O)/C(=C\c1cc(OC)c(OC)c(OC)c1)c1nc2ccccc2[nH]1`?
KB-3-1 cytotox: 15µM*; ATXN2 expr inh: -5%; HepG2 tox: -19%; S2 tox: inactive; TGFb inhibitor: 1%; KB-V1 MDR tox: inconclusive

Results for Cc1ccc(CN2CC(C(=O)Nc3ccc(C)c(S(=O)(=O)N4CCCCC4)c3)CC2=O)cc1 (stereo not drawn) ?
KB-3-1 cytotox: 16µM*; ATXN2 expr inh: -16%; HepG2 tox: -17%; S2 tox: inactive; TGFb inhibitor: inconclusive; KB-V1 MDR tox: 21µM*

How did CCn1cc(/C=C(\NC(=O)c2ccc(C)cc2)C(=O)NCCCn2ccnc2)c2ccccc21 do in these assays?
KB-3-1 cytotox: inactive; ATXN2 expr inh: -1%; HepG2 tox: -37%; S2 tox: inactive; TGFb inhibitor: -1%; KB-V1 MDR tox: inconclusive

How did CCOc1ccccc1C(=O)NC(C)c1ccc2c(c1)OCO2 (stereo not drawn) do in these assays?
KB-3-1 cytotox: inconclusive; ATXN2 expr inh: -18%; HepG2 tox: -3%; S2 tox: inactive; TGFb inhibitor: 10%; KB-V1 MDR tox: 9.2µM*

Results for CC1CCc2cccc3c2N1c1cc(C#N)c(C#N)cc1O3 (stereo not drawn) ?
KB-3-1 cytotox: 7.3µM*; ATXN2 expr inh: -9%; HepG2 tox: -2%; S2 tox: inconclusive; TGFb inhibitor: 25%; KB-V1 MDR tox: inconclusive

Results for CCOC(=O)C1CCCN(C(=O)c2oc3ccccc3c2C)CC1 (stereo not drawn) ?
KB-3-1 cytotox: inactive; ATXN2 expr inh: -6%; HepG2 tox: 6%; S2 tox: inactive; TGFb inhibitor: 7%; KB-V1 MDR tox: inactive

What do the screens show for `O=c1oc2ccc(Br)cc2cc1S(=O)(=O)c1ccc(F)cc1`?
KB-3-1 cytotox: 29µM*; ATXN2 expr inh: inconclusive; HepG2 tox: -3%; TGFb inhibitor: inconclusive; KB-V1 MDR tox: inconclusive

How did CN(C)S(=O)(=O)c1ccc2c(c1)C(=Cc1cc3c([nH]1)CCCC3)C(=O)N2 do in these assays?
ATXN2 expr inh: 27%

Results for COc1ccc(N2CCN(C(=O)c3nc(SC)ncc3Cl)CC2)cc1 ?
KB-3-1 cytotox: inactive; ATXN2 expr inh: -8%; HepG2 tox: 2%; S2 tox: inactive; TGFb inhibitor: 16%; KB-V1 MDR tox: inactive

Results for O=C(c1nn2c(C(F)(F)F)cc(-c3ccco3)nc2c1Br)N1CCCc2ccccc21 ?
KB-3-1 cytotox: inconclusive; ATXN2 expr inh: -21%; HepG2 tox: -5%; S2 tox: inconclusive; TGFb inhibitor: -18%; KB-V1 MDR tox: 23µM*

How did COc1ccc(-c2nc3ccccc3o2)cc1NC(=O)COc1ccc(C(C)(C)C)cc1 do in these assays?
HepG2 tox: -23%; TGFb inhibitor: 2%

How did COc1ccccc1CNC(=O)C1CC2Cn3c(nc4ccccc43)C2N1C (stereo not drawn) do in these assays?
KB-3-1 cytotox: inactive; ATXN2 expr inh: -2%; HepG2 tox: -3%; S2 tox: inactive; TGFb inhibitor: inconclusive; KB-V1 MDR tox: inconclusive

What do the screens show for `CC(C)C(=O)NC(=S)Nc1ccc(S(=O)(=O)N2CCCC2)cc1`?
KB-3-1 cytotox: inactive; ATXN2 expr inh: -2%; HepG2 tox: -30%; S2 tox: inactive; TGFb inhibitor: -29%; KB-V1 MDR tox: 15µM*

How did COC(=O)[C@@H]1CCCN1C(=O)c1c(OC)cc(=O)n2c1CCN(Cc1ccc(C)o1)CC2 do in these assays?
S2 tox: inactive

What do the screens show for `Cc1cccc(-c2ccc(O)cc2CN2CCN(c3ncc(Cc4ccccc4)cn3)CC2)c1`?
KB-3-1 cytotox: inactive; KB-V1 MDR tox: inconclusive

What do the screens show for `Cc1ccc(S(=O)(=O)c2nnn3c2nc(N2CCCC2)c2sccc23)cc1`?
KB-3-1 cytotox: inactive; HepG2 tox: -1%; TGFb inhibitor: 56%; KB-V1 MDR tox: inactive

Results for Fc1ccc(CCNc2ncnc3[nH]ncc23)cc1 ?
KB-3-1 cytotox: 12µM*; ATXN2 expr inh: 22%; HepG2 tox: 5%; S2 tox: inactive; TGFb inhibitor: -3%; KB-V1 MDR tox: 4.1µM*

What do the screens show for `CCc1ccc(C2c3c(-c4ccccc4O)n[nH]c3C(=O)N2Cc2cccnc2)cc1` (stereo not drawn)?
KB-3-1 cytotox: inactive; ATXN2 expr inh: inconclusive; HepG2 tox: -64%; TGFb inhibitor: inconclusive; KB-V1 MDR tox: inconclusive

How did CCS(=O)(=O)Nc1cc(C(=O)N2CCC[C@H]2CO)c2c(c1)nc(-c1ccccc1)n2C do in these assays?
S2 tox: inactive

Results for Cc1ccc(S(=O)(=O)C2(C(=O)Nc3ccc(Cl)c(C(F)(F)F)c3)CC2)cc1 ?
KB-3-1 cytotox: inactive; ATXN2 expr inh: -18%; HepG2 tox: -50%; S2 tox: inconclusive; TGFb inhibitor: 11µM*; KB-V1 MDR tox: inactive

Results for Cc1noc(C)c1CCC(=O)Nc1c(C(C)C)cccc1C(C)C ?
KB-3-1 cytotox: inactive; ATXN2 expr inh: -19%; HepG2 tox: -24%; S2 tox: inconclusive; TGFb inhibitor: -21%; KB-V1 MDR tox: 15µM*

How did COc1ccc(NC(=O)Nc2ccccc2F)cc1 do in these assays?
KB-3-1 cytotox: inconclusive; ATXN2 expr inh: 0%; HepG2 tox: -62%; S2 tox: inactive; TGFb inhibitor: 1%; KB-V1 MDR tox: 18µM*

What do the screens show for `O=C(N1CCN(c2ccc(F)cc2)CC1)C1(c2cccs2)CCOCC1`?
KB-3-1 cytotox: inactive; ATXN2 expr inh: -9%; HepG2 tox: -1%; S2 tox: inactive; TGFb inhibitor: -8%; KB-V1 MDR tox: 23µM*
